Measurements reported in ChEMBL document CHEMBL1961873, “Compounds: GSK PKIS; Assays: Nanosyn kinase panel” (2012).

Target: Aurora kinase B (Homo sapiens) (UniProt Q96GD4);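 note: reported percent inhibition is a mean value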
Details: at 1 µM

Aurora kinase B (Homo sapiens), sequence (Q96GD4 whole entry): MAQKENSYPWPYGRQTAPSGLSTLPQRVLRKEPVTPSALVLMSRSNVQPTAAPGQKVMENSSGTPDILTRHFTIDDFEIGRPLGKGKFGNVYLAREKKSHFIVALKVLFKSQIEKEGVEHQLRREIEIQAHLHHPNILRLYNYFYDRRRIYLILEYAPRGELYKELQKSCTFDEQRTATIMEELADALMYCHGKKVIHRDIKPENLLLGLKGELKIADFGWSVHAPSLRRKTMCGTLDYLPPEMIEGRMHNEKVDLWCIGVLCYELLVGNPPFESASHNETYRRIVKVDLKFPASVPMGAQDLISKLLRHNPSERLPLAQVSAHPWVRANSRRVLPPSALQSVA

Going from `CCS(=O)(=O)c1ccc(OC)c(Nc2nccc(N(C)c3ccc4c(C)n[nH]c4c3)n2)c1` to `CCS(=O)(=O)c1ccc(OC)c(Nc2ncc(-c3cccc(OC)c3)o2)c1`, the inhibition falls from 7.33% to 5.4%.

Going from `Nc1nccc(-c2c(-c3ccc(F)cc3)ncn2CCCN2CCOCC2)n1` to `NS(=O)(=O)c1cccc(Nc2cc(-c3ccc(F)cc3)n[nH]2)c1`, the inhibition falls from 4.99% to 3.74%.

Compared with `COC(=O)c1ccc2c(c1)C(=Cc1cc(Br)c(O)c(Br)c1)C(=O)N2`, `O=C1Nc2ccc(-c3cccnc3)cc2C1=Cc1cc(Br)c(O)c(Br)c1` is higher in inhibition: 8.43% for the first, 16% for the second.

First: COc1cc2ncnc(Nc3ccc4c(cnn4Cc4ccccc4)c3)c2cc1OC
Second: Nc1nccc(C#Cc2cncnc2Nc2ccc(OCc3cccc(F)c3)c(Cl)c2)n1
The inhibition of the first is higher: 15% for the first, 13.2% for the second.

Compared with `O=S(=O)(CCOCc1ccc(-c2ccc3ncnc(Nc4ccc(OCc5cccc(F)c5)c(Cl)c4)c3c2)o1)c1ccccc1`, `Nc1ccc(C#Cc2cncnc2Nc2ccc(OCc3cccc(F)c3)c(Cl)c2)cc1` is lower in inhibition: 7.69% for the first, 1.27% for the second.

Going from `NC(=O)c1sc(-n2cnc3ccccc32)cc1OCc1ccccc1Br` to `NS(=O)(=O)c1cccc(-c2cc3ccncc3cc2OCc2ccccc2)c1`, the inhibition rises from 9.94% to 17.9%.

Going from `Cc1cc(Cl)cc2c1NC(=O)C2=NNc1ccc(S(N)(=O)=O)cc1` to `O=C1Nc2ccccc2/C1=C/Nc1ccc2[nH]c(=O)[nH]c2c1`, the inhibition rises from 6.64% to 44.7%.

Going from `Oc1cccc(-c2nc(-c3ccccc3)[nH]c2-c2ccncc2)c1` to `COC(=O)Nc1nc2cc(Oc3ccc(NC(=O)Nc4cccc(Br)c4)cc3)ccc2[nH]1`, the inhibition rises from 8.4% to 21%.

Going from `CCn1c(-c2nonc2N)nc2ccc(F)cc21` to `CS(=O)(=O)Nc1cccc(-c2ccc3c(NC(=O)C4CC4)n[nH]c3c2)c1`, the inhibition falls from 7.81% to 3.58%.

Target: T1, Aurora kinase C (Homo sapiens) (UniProt Q9UQB9);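 note: values are the mean inhibition of Aurora-C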
T1 sequence (whole entry): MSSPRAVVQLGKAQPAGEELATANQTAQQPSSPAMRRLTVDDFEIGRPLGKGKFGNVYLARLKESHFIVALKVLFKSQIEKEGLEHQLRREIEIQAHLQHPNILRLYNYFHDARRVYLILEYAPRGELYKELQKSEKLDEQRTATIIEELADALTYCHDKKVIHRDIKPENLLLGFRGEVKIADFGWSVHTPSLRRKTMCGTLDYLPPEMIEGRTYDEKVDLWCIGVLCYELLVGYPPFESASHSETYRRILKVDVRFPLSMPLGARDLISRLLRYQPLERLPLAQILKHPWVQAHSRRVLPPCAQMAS
Details: at 0.1 µM

First: Nc1nccc(-c2c(-c3ccc(F)cc3)nn3cc(C(F)(F)F)ccc23)n1
Second: COc1ccc(-c2nn3ncccc3c2-c2ccnc(Nc3cccc(C(F)(F)F)c3)n2)cc1
The inhibition of the first is lower: 1.04% for the first, 1.98% for the second.

Compared with `CN1CCN(C(=O)c2ccc(NC(=O)Nc3ccc(N(C)c4ccnc(Nc5ccc(CS(C)(=O)=O)cc5)n4)cc3)cc2)CC1`, `CCS(=O)(=O)c1ccc(OC)c(Nc2nccc(N(C)c3ccc4c(C)n[nH]c4c3)n2)c1` is lower in inhibition: 88.4% for the first, 6.61% for the second.

Going from `CCn1c(-c2nonc2N)nc2c(C#CC(C)(C)O)nc(OCCNC)cc21` to `CCn1c(-c2nonc2N)nc2ccc(F)cc21`, the inhibition rises from -0.74% to 1.48%.

First: Cc1ccc(C(=O)NC2CC2)cc1-c1ccc2[nH]ncc2c1
Second: CS(=O)(=O)Nc1cccc(-c2ccc3c(NC(=O)C4CC4)n[nH]c3c2)c1
The inhibition of the first is lower: -3.29% for the first, 1.43% for the second.

First: Cc1ccc2c(c1)/C(=N/Nc1ccc(S(N)(=O)=O)cc1)C(=O)N2
Second: Cc1cc(Cl)cc2c1NC(=O)C2=NNc1ccc(S(N)(=O)=O)cc1
The inhibition of the first is lower: 1.16% for the first, 2.52% for the second.

Compared with `FC(F)(F)c1ccc(-c2nn3ncccc3c2-c2ccnc(Nc3ccc4c(c3)OCCO4)n2)cc1`, `CS(=O)(=O)CCNCc1nc(-c2ccc3ncnc(Nc4ccc(OCc5cccc(C(F)(F)F)c5)cc4)c3c2)cs1` is higher in inhibition: 4.98% for the first, 5.42% for the second.

Going from `NS(=O)(=O)c1ccc(Nc2cc(-c3cccc(O)c3)n[nH]2)cc1` to `NS(=O)(=O)c1cccc(Nc2cc(-c3ccc(F)cc3)n[nH]2)c1`, the inhibition falls from 7.83% to 0.7%.

Going from `Cc1cc(O)cc(C)c1/C=C/c1cncc(C(=O)N(C)C)c1` to `COC(=O)c1ccc2c(c1)C(=Cc1cc(Br)c(O)c(Br)c1)C(=O)N2`, the inhibition falls from 3.08% to -0.01%.

Compared with `COc1cccc(-n2ncc3c(N/N=C/c4ccc(C)cc4)ncnc32)c1`, `COc1ccc2ncnc(Nc3ccc(OCc4ccccc4)cc3)c2c1` is lower in inhibition: 1.92% for the first, 1.84% for the second.

Going from `[O-][S+]1CCN(Cc2ccc(-c3ccc4ncnc(Nc5ccc(OCc6ccccc6)c(Cl)c5)c4c3)o2)CC1` to `O=S(=O)(CCOCc1ccc(-c2ccc3ncnc(Nc4ccc(OCc5cccc(F)c5)c(Cl)c4)c3c2)o1)c1ccccc1`, the inhibition rises from -0.09% to -0.03%.

First: CN(C)C(=O)O[C@H]1CN[C@H](C#Cc2cc3ncnc(Nc4ccc(OCc5cccc(F)c5)c(Cl)c4)c3s2)C1
Second: Nc1nccc(C#Cc2cncnc2Nc2ccc(OCc3cccc(F)c3)c(Cl)c2)n1
The inhibition of the first is lower: 2.15% for the first, 3.04% for the second.

Going from `NS(=O)(=O)c1ccc(NC=C2C(=O)Nc3ccc4ncsc4c32)cc1` to `O=C1Nc2ccccc2/C1=C/Nc1ccc2[nH]c(=O)[nH]c2c1`, the inhibition falls from 28.4% to 9.06%.

First: Nc1nccc(-c2c(-c3ccc(F)cc3)ncn2CCCN2CCOCC2)n1
Second: Oc1cccc(-c2nc(-c3ccccc3)[nH]c2-c2ccncc2)c1
The inhibition of the first is lower: 0.25% for the first, 2.05% for the second.

First: COc1cc2ncnc(Nc3ccc4c(cnn4Cc4ccccc4)c3)c2cc1OC
Second: Nc1ccc(C#Cc2cncnc2Nc2ccc(OCc3cccc(F)c3)c(Cl)c2)cc1
The inhibition of the first is higher: 1.9% for the first, 0.25% for the second.

First: NC(=O)c1sc(-n2cnc3ccccc32)cc1OCc1ccccc1Br
Second: NS(=O)(=O)c1cccc(-c2cc3ccncc3cc2OCc2ccccc2)c1
The inhibition of the first is lower: 1.83% for the first, 8.37% for the second.

Going from `COC(=O)Nc1nc2cc(Oc3ccc(NC(=O)Nc4cccc(Br)c4)cc3)ccc2[nH]1` to `CCS(=O)(=O)c1ccc(OC)c(Nc2ncc(-c3cccc(OC)c3)o2)c1`, the inhibition falls from 11.4% to 1.61%.

Work on `O=C1Nc2ccc(-c3cccnc3)cc2C1=Cc1cc(Br)c(O)c(Br)c1` yielded an inhibition of 2.6%.
